Test results: PubChem BioAssay AID588382 (National Center for Advancing Translational Sciences (NCATS), 2011)
Hit rate of the full screen: of about 1,300 compounds, about 150 (12%) were called active. Not shown: some 30% with an inconclusive outcome. This is one part of a sample in which actives are shown more often than they occur. A number with no mark means an inactive call. Calls follow the shape of the dose curve; as a rule, active = well fitted cell-killing curve with a large enough effect; inconclusive = small, poorly fitted or top-dose-only effect, or effect the other way; inactive = flat fitted curve, though single readings scatter.
% is scaled to controls: 0 for no effect and ±100 for the full control effect; potency is read from the fitted curve at half-maximal effect.

Experiment: qHTS of small molecules that selectively kill Giardia lamblia: Hit Validation in HepG2 cytotox;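 also: compound exposure lasted overnight at 37 deg C; nearly all actives have a fitted effect of over 55% in size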;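 as to activity change, negative = cytotoxicity: viability measured as cellular ATP by ATPLite luminescence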
Settings: cell viability; Potency: HepG2 cytotoxicity; series mostly up to 38.3 µM; activity change, negative = cytotoxicity: at the top concentration
Summary of the method: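 HepG2 cells seeded and incubated overnight at 37 deg C, then 23 nL compound added by pintool and incubated overnight at 37 deg C. Viability read as ATP luminescence with ATPLite after 15 min at room temperature.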
In the case of `Cc1cc(C)cc(N=c2c([N+](=O)[O-])nn(-c3cccc(Cl)c3)n2O)c1`, the “activity change, negative = cytotoxicity” value is reported as 17.1%.
In the case of `COc1ccc(CNC(=O)COc2cccnc2[N+](=O)[O-])cc1`, the “activity change, negative = cytotoxicity” value is reported as 15.6%.
With `O=[n+]1c2c(n([O-])c3cc(Br)ccc31)CCC2` the “activity change, negative = cytotoxicity” value was 22.2%.
With `COc1ccc2c3n([n+]([O-])c2c1)CCN=C3c1cc(Cl)c(N)c(Cl)c1` the “activity change, negative = cytotoxicity” value was 12.3%.
For `CCOc1ccc(NC(=O)C(C)C(Cc2ccc(C)cc2)C(=O)O)cc1` (stereo not drawn), the “activity change, negative = cytotoxicity” value was 0.187%.
In the case of `COc1ccc(-n2nc([N+](=O)[O-])c(=NCCc3ccc(OC)c(OC)c3)n2O)cc1`, the “activity change, negative = cytotoxicity” value is reported as 19.2%.
With `Cc1ccc(C(=O)c2c3ccc([N+](=O)[O-])cc3[n+]([O-])n2CCC(N)=O)cc1` the “activity change, negative = cytotoxicity” value was 19%.
With `CCC(=O)N1CCN(c2ccccc2NC(=O)c2ccc([N+](=O)[O-])o2)CC1` the “activity change, negative = cytotoxicity” value was -5.48%.
In the case of `CN=c1c([N+](=O)[O-])nn(-c2ccc3c(c2)OCCO3)n1O`, the “activity change, negative = cytotoxicity” value is reported as 19.2%.
In the case of `O=c1[nH]cnc2ccc([N+](=O)[O-])cc12`, the “activity change, negative = cytotoxicity” value is reported as 17.7%.
In the case of `C=CCn1c(C)cc(C(=O)COc2ccc(C)nc2[N+](=O)[O-])c1C`, the “activity change, negative = cytotoxicity” value is reported as -14%.
In the case of `O=[N+]([O-])c1ncccc1Oc1nc(-c2cccnc2)nc2ccccc12`, the “activity change, negative = cytotoxicity” value is reported as 13.1%.
With `CN(C)c1ccc(/C=C(/NC(=O)c2ccccc2)C(=O)N/N=C/c2ccc([N+](=O)[O-])c(O)c2)cc1` the “activity change, negative = cytotoxicity” value was 9.79%.
In the case of `CC(OC(=O)c1ccc([N+](=O)[O-])s1)C(=O)NC1CCCCC1C` (stereo not drawn), the “activity change, negative = cytotoxicity” value is reported as -1.99%.
For `O=C(CN1C(=O)c2ccccc2S1(=O)=O)c1ccc2c(c1)OCCO2`, the Potency was 2.07 µM (active).
For `COc1ccc(C(C)=O)cc1COc1cccnc1[N+](=O)[O-]`, the “activity change, negative = cytotoxicity” value was 4.35%.
In the case of `COC(=O)Nc1nc2ccc(SC(C)C)cc2[nH]1`, the “activity change, negative = cytotoxicity” value is reported as 29%.
In the case of `O=C(Nc1nnc(SCC(=O)N2CCOCC2)s1)c1ccccc1Cl`, the Potency is reported as 2.07 µM (active).
With `Cc1cnc([N+](=O)[O-])n1CCOC(=O)NC(=O)c1ccccc1` the “activity change, negative = cytotoxicity” value was 17.1%.
With `CCn1ncc([N+](=O)[O-])c1C(=O)Nc1nc2cccc(C)c2s1` the “activity change, negative = cytotoxicity” value was -4.43%.
With `CC1CCc2c(sc(NC(=O)CCCn3cnc([N+](=O)[O-])n3)c2C(N)=O)C1` (stereo not drawn) the “activity change, negative = cytotoxicity” value was 2.15%.
With `CC(=NN1CC(=O)NC1=O)c1ccc([N+](=O)[O-])o1` the “activity change, negative = cytotoxicity” value was -8.95%.
In the case of `O=[N+]([O-])c1ccc(-c2nc(C(Cl)Cl)c3ccccc3n2)cc1`, the “activity change, negative = cytotoxicity” value is reported as 16.9%.
In the case of `O=[N+]([O-])c1cc(S(=O)(=O)N2CCCC2)ccc1N/N=C/c1ccncc1`, the “activity change, negative = cytotoxicity” value is reported as 6.25%.
For `O=C(N/N=C/c1ccc([N+](=O)[O-])s1)C(O)c1ccccc1` (stereo not drawn), the Potency was 13.1 µM (active).
With `Cc1ccc(CN=c2c([N+](=O)[O-])nn(-c3cccc(Cl)c3)n2O)cc1` the “activity change, negative = cytotoxicity” value was 20.9%.
For `Cc1cccnc1NC(=O)c1ccc([N+](=O)[O-])o1`, the “activity change, negative = cytotoxicity” value was 5.86%.
For `Cc1cnc(N=Nc2ccccc2)[nH]1`, the “activity change, negative = cytotoxicity” value was 9.01%.
For `O=C(Nc1ccc(N2CCCC2)c(Cl)c1)c1ccc([N+](=O)[O-])o1`, the Potency was 7.36 µM (active).
With `Cc1ccccc1NC(NC(=O)OCCn1c([N+](=O)[O-])cnc1C)C(Cl)(Cl)Cl` (stereo not drawn) the “activity change, negative = cytotoxicity” value was 15.1%.
With `Cc1ccc(-c2csc(NC(=O)c3ccc([N+](=O)[O-])o3)n2)cc1` the Potency was 11.7 µM (active).
In the case of `Cc1cccc(NC(=O)CN2C(=O)S/C(=C\c3ccc(O)c([N+](=O)[O-])c3)C2=O)c1`, the “activity change, negative = cytotoxicity” value is reported as 1.03%.
In the case of `O=C(Nc1ccc(-c2nc3ncccc3o2)cc1)c1ccc([N+](=O)[O-])o1`, the Potency is reported as 4.65 µM (active).
With `O=c1c2c([N+](=O)[O-])cc([N+](=O)[O-])cc2nc2ccccn12` the “activity change, negative = cytotoxicity” value was 12.5%.
In the case of `NC(=O)c1ccc(Nc2ccc([N+](=O)[O-])cc2[N+](=O)[O-])cc1`, the “activity change, negative = cytotoxicity” value is reported as -4.24%.
In the case of `CCc1cccc(NC(=O)CCCSc2nc3ccccc3[nH]2)c1`, the Potency is reported as 16.5 µM (active).
In the case of `O=C(Nc1ncc([N+](=O)[O-])s1)c1cccc([N+](=O)[O-])c1`, the Potency is reported as 3.29 µM (active).
In the case of `Cc1cc(C(=O)COc2cccnc2[N+](=O)[O-])c(C)n1Cc1ccco1`, the “activity change, negative = cytotoxicity” value is reported as 10%.
For `Cc1nc(C)c(C(=O)Nc2ncc([N+](=O)[O-])s2)o1`, the “activity change, negative = cytotoxicity” value was 11.4%.
With `O=C(O)c1cc2ccccc2c(N=Nc2cccnc2)c1O` the “activity change, negative = cytotoxicity” value was 17.4%.
With `Cc1ccc([C@@H]2CC=C(C(=O)O)[C@H](c3ccc(Cl)cc3)N2S(=O)(=O)c2ccc(C)cc2)cc1` the “activity change, negative = cytotoxicity” value was 8.99%.
With `CC(Oc1cccnc1[N+](=O)[O-])C(=O)Nc1cccc(Cl)c1` (stereo not drawn) the “activity change, negative = cytotoxicity” value was 9.9%.
In the case of `Clc1ccc2c(N/N=C/c3ccccc3Br)ccnc2c1`, the Potency is reported as 14.7 µM (active).
With `Cc1ccc(-c2nnc(NC(=O)c3ccc([N+](=O)[O-])o3)o2)c(C)c1` the “activity change, negative = cytotoxicity” value was -10.4%.
For `O=C(Nc1ncccn1)c1ccc([N+](=O)[O-])o1`, the “activity change, negative = cytotoxicity” value was 15.6%.
In the case of `CC(=O)N(/N=C/c1ccc([N+](=O)[O-])o1)c1nc2ccccc2c(=O)n1-c1ccccc1`, the “activity change, negative = cytotoxicity” value is reported as -17.4%.
For `Cc1ccc(S(=O)(=O)N2[C@@H](c3ccccc3)C(C(=O)O)=CC[C@H]2c2ccc3c(c2)OCO3)cc1`, the “activity change, negative = cytotoxicity” value was 7.58%.
For `COc1ccc(-n2nc([N+](=O)[O-])c(=NCCCN3CCCC3=O)n2O)cc1`, the “activity change, negative = cytotoxicity” value was 8.35%.
